Usually cell viability stands for a read-out of living cells in per cent, often relative to untreated cells.

The campaign covered roughly 2,100 compounds. About 180 (8.6%) showed an effect of 50% or more. The entries come from a sample that favours strong results as a whole.

This assay relates to MOLM1 and UCSD/AML1 (averaged). The assay can be described thus: cell viability relative to DMSO control (POC); higher = less growth inhibition. As to conditions: 1 µM; 72 h. The method, then:
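Primary viability screen in the 3q26 EVI1-high AML cell lines MOLM1 and UCSD/AML1 (1.5e3 cells/well, 384-well), compounds at 1 uM for 72 h. ATP CellTiter-Glo read-out given as percent of viable cells over DMSO control (POC), averaged over duplicates. DMSO was the negative control and 5 uM etoposide the positive control. This mapping covers the MicroSource Spectrum and Selleck anticancer libraries (drug names).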
Consider `COc1cc([C@@H]2c3cc4c(cc3[C@H](OC(C)=O)[C@H]3COC(=O)[C@@H]23)OCO4)cc(OC)c1OC`, for which the cell viability stood at 34.9%.

`CN1C[C@H](C(=O)N[C@]2(C)O[C@@]3(O)[C@@H]4CCCN4C(=O)[C@H](Cc4ccccc4)N3C2=O)C[C@@H]2c3cccc4[nH]cc(c34)C[C@H]21`: the cell viability is 112%.

On to `CC1CC(Cl)CCC1C(=O)OC(C)(C)C` (stereo not drawn), for which the cell viability is 102%. The result for `CNC(C)C(O)c1ccccc1` (stereo not drawn) reads 96.1%.

As to `COc1ccc(C[C@H]2NC[C@H](O)[C@H]2OC(C)=O)cc1`, the cell viability came out at 3.59%. Consider `N#C/C(=C\c1cccc(O)c1)C(=O)O` [alpha-CYANO-3-HYDROXYCINNAMIC ACID], for which the cell viability came to 94.3%.

For `COc1cc2c(cc1-c1cc3cc4ccoc4cc3oc1=O)OCO2`, the cell viability was 99.4%. The result for `C#CCN(C)[C@H](C)Cc1ccccc1` reads 84.3%; that for `COP(N)(=O)SC` (stereo not drawn), 111%; that for `COC(=O)[C@@H]1C[C@H](OC(C)=O)C(=O)[C@H]2[C@@]1(C)CC[C@H]1C(=O)O[C@H](c3ccoc3)C[C@]21C`, 104%.

As for `C[C@H](N)[C@H](O)c1ccc(O)c(O)c1`, the cell viability is 105%. In the case of `O=C(O)CCC1NCC2CC1CN1CCCCC21` (stereo not drawn), the cell viability was 93.6%. In the case of `S=C=NCc1ccccc1` it was 95.3%.

As to `CC1(C)C(=O)C=C[C@]2(C)[C@H]3CC[C@@]4(C)[C@H](c5ccoc5)OC(=O)[C@H]5O[C@]54[C@]3(C)[C@H](O)C[C@@H]12`, the cell viability came to 98.3%. The result for `CO[C@H]1[C@H](O)[C@H](O[C@H]2CC[C@@]3(C=O)[C@H](CC[C@@H]4[C@@H]3CC[C@]3(C)[C@@H](C5=CC(=O)OC5)CC[C@]43O)C2)O[C@@H](C)[C@@H]1O` reads 1.75%; that for `C[C@]12CC[C@H]3[C@@H](CC[C@]4(O)C[C@@H](O)CC[C@]34C=O)[C@@]1(O)CC[C@@H]2C1=CC(=O)OC1`, 3.15%; that for `CC(=O)O[C@H]1CC[C@@]2(C)[C@H](CC[C@@H]3[C@@H]2CC[C@]2(C)[C@@H](C4=CC(=O)OC4)[C@@H](OC(C)=O)C[C@]32O)C1`, 2.29%.

For the compound `C[C@H]1CC[C@]2(NC1)O[C@H]1C[C@H]3[C@@H]4CC[C@H]5C[C@@H](O[C@@H]6O[C@H](CO)[C@H](O[C@@H]7O[C@H](CO)[C@@H](O)[C@H](O[C@@H]8OC[C@@H](O)[C@H](O)[C@H]8O)[C@H]7O[C@@H]7O[C@H](CO)[C@@H](O)[C@H](O)[C@H]7O)[C@H](O)[C@H]6O)CC[C@]5(C)[C@H]4CC[C@]3(C)[C@H]1[C@@H]2C`, the cell viability came out at 65.2%. In the case of `C[C@]12C=CC(=O)C=C1CC[C@@H]1[C@@H]2CC[C@]2(C)C(=O)CC[C@@H]12`, the cell viability amounted to 101%.

On to `CC(=O)C1CCC2C3CCC4C[C@H](O)CCC4(C)C3C[C@H](O)C12C` (stereo partly drawn) [DIHYDROXY (3alpha,12alpha)PREGNAN-20-ONE], for which the cell viability turned out to be 105%. In the case of `C[C@@H]1O[C@@H](O[C@H]2C[C@@H](O)[C@]3(CO)[C@H]4[C@H](O)C[C@]5(C)[C@@H](C6=CC(=O)OC6)CC[C@]5(O)[C@@H]4CC[C@]3(O)C2)[C@H](O)[C@H](O)[C@H]1O` it was 1.94%; in that of `CC(C)C[C@H]1C(=O)N2CCC[C@H]2[C@]2(O)O[C@](NC(=O)[C@@H]3C=C4c5cccc6[nH]c(Br)c(c56)C[C@H]4N(C)C3)(C(C)C)C(=O)N12`, 108%. The result for `Cc1c(O)c(O)cc2c1CC=C1[C@@]2(C)CC[C@@]2(C)[C@@H]3C[C@](C)(C(=O)O)CC[C@]3(C)CC[C@]12C` reads 11.5%; that for `N#Cc1c(Cl)c(Cl)c(Cl)c(C#N)c1Cl`, 1.55%; that for `COP(=S)(OC)Oc1ccc(Sc2ccc(OP(=S)(OC)OC)cc2)cc1`, 101%. In the case of `C[C@@H](N)[C@@H](O)c1ccccc1` it was 106%; in that of `CC1(C)C(=O)C=C[C@@]2(C)C1=C(O)C(=O)[C@]1(C)[C@@H]2CC[C@@]2(C)[C@H](c3ccoc3)C[C@H]3O[C@]321`, 85.9%; in that of `CNC(Cc1c[nH]c2ccccc12)C(=O)O` (stereo not drawn), 102%.

As for `CC(C)=CCC[C@]1(C)C=Cc2c(O)c3c(c(CC=C(C)C)c2O1)O[C@]12C(=C[C@@H]4C[C@H]1C(C)(C)O[C@@]2(C/C=C(/C)C(N)=O)C4=O)C3=O`, the cell viability worked out at 13.2%. For `N[C@@H]1C[C@H]1c1ccccc1.N[C@H]1C[C@@H]1c1ccccc1`, the cell viability is 93.1%. The result for `CNC(=O)Oc1cccc2c1OC(C)(C)C2` reads 85.3%; that for `CC[C@@H](CO)NC(=O)[C@@H]1C=C2c3cccc4[nH]cc(c34)C[C@H]2N(C)C1`, 98%. The result for `CC(C)c1cc2c(c(O)c1O)[C@@]1(C(=O)O)CCCC(C)(C)[C@@H]1CC2` reads 107%. In the case of `Cc1nccc2c1[nH]c1cc(O)ccc12` it was 81%; in that of `COc1ccc2c(c1OC)C(=O)O[C@@H]2[C@H]1c2cc3c(cc2CCN1C)OCO3`, 88%.

With `COc1cc2ccc(=O)oc2c2ccoc12`, the cell viability was 104%. The result for `COc1ccc(CCN2CCC(Nc3nc4ccccc4n3Cc3ccc(F)cc3)CC2)cc1` reads 95.2%. In the case of `CC[C@@]1(O)C[C@H](O[C@H]2C[C@H](N(C)C)[C@H](O)[C@H](C)O2)c2c(cc3c(c2O)C(=O)c2c(O)ccc(O)c2C3=O)[C@H]1C(=O)OC` it was 0.762%; in that of `CC(=O)O[C@@H]1C[C@H]2C(C)(C)C(=O)C=C[C@]2(C)[C@H]2CC[C@]3(C)C(=CC(=O)O[C@H]3c3ccoc3)[C@@]21C`, 75.1%. Consider `COc1cc([C@@H]2c3cc4c(cc3[C@H](O)[C@H]3COC(=O)[C@@H]23)OCO4)cc(OC)c1OC`, for which the cell viability was determined as 12.3%. Turning to `CO[C@H]1C[C@H](O[C@H]2CC[C@]3(C=O)[C@H]4CC[C@]5(C)[C@@H](C6=CC(=O)OC6)CC[C@]5(O)[C@@H]4CC[C@]3(O)C2)O[C@H](C)[C@H]1O`, the cell viability worked out at 3.81%. In the case of `O=C(NC(=O)c1ccccc1Cl)Nc1ccc(OC(F)(F)F)cc1` it was 113%. The result for `Cc1ccc(O)cc1.Cc1cccc(O)c1.Cc1ccccc1O` reads 98.6%; that for `NC(=O)c1ccc(N)nc1`, 88%. The result for `CN(CC[C@H](N)CC(=O)N[C@H]1C=C[C@H](n2ccc(N)nc2=O)O[C@@H]1C(=O)O)C(=N)N` reads 114%.

For the compound `C=C(C)[C@H]1Cc2c(ccc3c2O[C@@H]2COc4cc(OC)c(OC)cc4[C@@H]2C3=O)O1`, the cell viability was 26.4%. In the case of `c1cc2c(cc1[C@H]1OC[C@H]3[C@@H]1CO[C@H]3c1ccc3c(c1)OCO3)OCO2` it was 84.6%; in that of `CCC(C)C(=O)O[C@@H]1C[C@@]2(C)[C@H](c3ccoc3)OC(=O)CC23OC2(C)O[C@]14[C@]1(C)[C@@H](CC(=O)OC)C5(C)CC1(O)[C@](O)(C5OC(=O)C1(C)OC1C)[C@@H](OC(C)=O)[C@]34O2` (stereo partly drawn), 95.6%; in that of `Cc1[nH]c2ccccc2c1CN(C)C`, 109%. In the case of `CC(C)N(CCC(C(N)=O)(c1ccccc1)c1ccccn1)C(C)C` (stereo not drawn) it was 113%. In the case of `C=C[C@H]1CN2CC[C@H]1C[C@H]2[C@H](OC(=O)OCC)c1ccnc2ccc(OC)cc12` it was 98.5%. Consider `O=C1C=C2C(=CCOC2O)O1` (stereo not drawn), for which the cell viability was found to be 1.61%. `COc1ccc2c(c1OC)C(=O)O[C@H]2[C@H]1c2cc3c(cc2CCN1C)OCO3`: the cell viability was 93.9%. Consider `CC(C)=CCC[C@]1(C)C=Cc2c(O)c3c(c(CC=C(C)C)c2O1)O[C@]12C(=C[C@@H]4C[C@H]1C(C)(C)O[C@@]2(C/C=C(/C)C(=O)O)C4=O)C3=O`, for which the cell viability was determined as 1.06%. The result for `CCCC(C)C1(CC)C(=O)NC(=S)NC1=O` (stereo not drawn) reads 96.6%; that for `C[C@]12CC[C@H](O)C[C@H]1CC[C@@H]1[C@@H]2CC[C@]2(C)[C@@H](C3=CC(=O)OC3)[C@@H](O)C[C@]12O`, 99.6%. Take `Oc1cc(Cl)ccc1Oc1ccc(Cl)cc1Cl`: the cell viability amounted to 95.1%. The result for `COC[C@]12CN(C=O)[C@@H]3[C@@H]4[C@H](OC)[C@H]1[C@@]3([C@@H](OC)C[C@H]2O)[C@@H]1C[C@@]2(O)[C@H](OC(=O)c3ccccc3)[C@@H]1[C@]4(OC(C)=O)[C@@H](O)[C@@H]2OC` reads 111%; that for `CCN1C[C@]2(COC)[C@H](O)C[C@H](OC)[C@@]34[C@@H]5C[C@@]6(O)[C@H](OC(=O)c7ccccc7)[C@@H]5[C@@](OC(C)=O)([C@@H]([C@H](OC)[C@H]23)[C@@H]14)[C@@H](O)[C@@H]6OC`, 100%. In the case of `C=C[C@H]1CN2CC[C@H]1C[C@H]2[C@H](O)c1ccnc2ccccc12` it was 105%.

In the case of `CC1(C)N([O-])[N+](=O)C1(C)Br` (stereo not drawn), the cell viability turned out to be 109%. The result for `CN[C@@H](C)[C@@H](O)c1ccccc1` reads 105%; that for `NCC(=O)c1ccccc1`, 130%; that for `COc1cc2c(cc1OC)[C@@H]1C(=O)c3ccc4oc(C(C)C)cc4c3O[C@@H]1CO2`, 81.7%. In the case of `O=P1(NCCCl)OCCCN1CCCl` (stereo not drawn) it was 105%; in that of `O=P1(NCCCl)OCCCN1CCCl` (stereo not drawn) [Ifosfamide], 105%; in that of `COC(=O)NC(=S)Nc1ccccc1NC(=S)NC(=O)OC`, 116%. On to `O=C1CCC[C@@H]2[C@H]3C[C@@H](CN12)[C@@H]1CCCCN1C3.[O-][Cl+3]([O-])([O-])O`, for which the cell viability was 95.6%. In the case of `CC[C@@]1(O)C[C@H](O[C@H]2C[C@H](N(C)C)[C@H](O)[C@H](C)O2)c2c(cc3c(c2O)C(=O)c2c(O)cccc2C3=O)[C@H]1C(=O)OC` it was 38.5%. As for `COc1cc2c(cc1O)CCN[C@@H]2C`, the cell viability stood at 112%. Consider `CC(=O)[C@H]1CC[C@H]2[C@@H]3CC[C@H]4C[C@H](O)CC[C@]4(C)[C@H]3CC[C@]12C`, for which the cell viability worked out at 87.7%.

On to `O=c1ccc2c(O)c3ccoc3cc2o1`, for which the cell viability is 91.2%. The result for `CC(C)(C)C(=O)C(Oc1ccc(Cl)cc1)n1cncn1` (stereo not drawn) reads 99.8%.

Values taken from the supplement of paper PMC11150407.
